Results from ChEMBL document CHEMBL3988442, “University of Dundee, Small-Polar-MMV Screening Library” (2021).
About 1,000 (1.4%) of roughly 69,000 compounds showed an effect of 50% or more. What follows is part of a selection rich in strong results, with near analogues and random picks from the rest.

Test system: Leishmania donovani
Assay: Leishmania intramacrophage assay
Assay type: functional, organism-based
Set-up: scale not given: in the data most compounds retested in dose-response had high values

Cc1nc(C)n(CC2CCCN2CC(=O)Nc2ccncc2)n1 (stereo not drawn)
Percent Effect (30.3 µM, […]): 50.98%

Cc1nc(C)n(CC2CCCN2CC(=O)Nc2cccnc2)n1 (stereo not drawn)
Percent Effect (30.3 µM, […]): 2.659%

Cc1nc(C)n(CC2CCCN(CC(=O)Nc3cccnc3)C2)n1 (stereo not drawn)
Percent Effect (30.3 µM, […]): 59.36%

Cc1nc(C)n(CC2CCCCN2CC(=O)Nc2ccncc2)n1 (stereo not drawn)
Percent Effect (30 µM, 30.03 µM): -8.014%

Cc1nc(CN(C)C2CCCN(Cc3noc(C4CC4)n3)C2)oc1C (stereo not drawn)
Percent Effect (30 µM): -8.721%

OCc1ccc(-c2nccn2CCc2nc3c(s2)CCCC3)o1
Percent Effect (30.3 µM, […]): -3.192%

O=C(NCCc1ccn(-c2ccc(F)cc2)n1)C1CCCOC1 (stereo not drawn)
Percent Effect (30.3 µM, […]): 11.22%

CC(NC(=O)CN(C)C(C)C)c1ccc(Oc2cccnc2)c(F)c1 (stereo not drawn)
Percent Effect (30.3 µM, […]): 51.39%

CCN(CC)C(=O)NC(C)c1ccc(Oc2cccnc2)c(F)c1 (stereo not drawn)
Percent Effect (30.3 µM, […]): -9.456%

CC(NC(=O)N(C)C1CC1)c1ccc(Oc2cccnc2)c(F)c1 (stereo not drawn)
Percent Effect (30.3 µM, […]): 4.744%

C=C(C)COc1cccc(C(=O)N(CC)Cc2noc(C)n2)c1
Percent Effect (30.3 µM, […]): 17.93%

Cc1nc[nH]c1CN(Cc1ccccc1F)C1CC(C)(C)NC(C)(C)C1.O=C(O)CC(O)(CC(=O)O)C(=O)O
Percent Effect (30.3 µM, […]): 53.75%

Cc1nc[nH]c1CN(Cc1ccccc1)C1CC(C)(C)NC(C)(C)C1.O=C(O)CC(O)(CC(=O)O)C(=O)O
Percent Effect (30.3 µM, […]): 45.23%

Cc1cc2c(N)nc(=O)n(CC(=O)Nc3ccccc3)c2s1
Percent Effect (30.3 µM, […]): 6.295%

Cc1cc2c(N)nc(=O)n(CC(=O)Nc3cccc(Cl)c3)c2s1
Percent Effect (30.3 µM, […]): 52.64%

COc1cccc(NC(=O)Cn2c(=O)nc(N)c3cc(C)sc32)c1
Percent Effect (30.3 µM, […]): 12.79%

Cc1nc(CN2CCN(C(=O)NC(C)Cn3ccnc3)CC2)cs1 (stereo not drawn)
Percent Effect (30 µM): 14.72%

CNC(=O)C1CCN(CC(=O)Nc2cc(C(C)C)no2)CC1
Percent Effect (30 µM): 21.46%

CS(=O)(=O)NCc1noc2c1CN(C(=O)C1CCC1)CC2
Percent Effect (30.3 µM, […]): 11.5%

CCN1CC(CN(C)Cc2nc(-c3ccoc3)oc2C)CC1=O (stereo not drawn)
Percent Effect (30.3 µM, […]): -10.15%

CCN1CC(CN(C)Cc2nc(-c3ccc(C)o3)oc2C)CC1=O (stereo not drawn)
Percent Effect (30.3 µM, […]): 59.94%

CCN1CC(CN(C)Cc2nc(-c3ccc(F)cc3)oc2C)CC1=O (stereo not drawn)
Percent Effect (30.3 µM, […]): 13.51%

CN(C)C(=O)C1(c2cnccn2)CCCN1C(=O)Cc1ccsc1 (stereo not drawn)
Percent Effect (30.3 µM, […]): 25.36%

CCn1c(C)nc2cc(NC(=O)CC3CCN(S(C)(=O)=O)CC3)ccc21
Percent Effect (30.3 µM, […]): 32.47%

CC(C)CCN1Cc2c(C(=O)O)ncn2-c2ccccc2S1(=O)=O
Percent Effect (30 µM, 30.03 µM): -20.47%

CCN1Cc2c(C(=O)NC)ncn2-c2ccccc2S1(=O)=O
Percent Effect (30.3 µM, […]): 2.291%

CNC(=O)c1ncn2c1CN(CCC(C)C)S(=O)(=O)c1ccccc1-2
Percent Effect (30.3 µM, […]): 54.17%

COc1ccc(CNC(=O)c2ccoc2CN2CCNC(=O)C2)cc1
Percent Effect (30.3 µM, […]): -8.396%

CC(C)N(C)Cc1cn2c(n1)CN(C(=O)c1ccc[nH]1)CC2
Percent Effect (30.3 µM, […]): 13.65%

Cc1cc(-c2cnc(C(C)C)nc2CN(C)C(=O)c2ccccn2)on1
Percent Effect (30.3 µM, […]): 10.54%

CC(C)N(C)CCCNC(=O)c1cnn(C(C)(C)C)c1C(F)(F)F
Percent Effect (30.3 µM, […]): 10.25%

OC1(CNCCN2CCc3ccccc32)CNCCOC1 (stereo not drawn)
Percent Effect (30.3 µM, […]): 12.43%

OC1(CN2CCC(Oc3cccnc3)CC2)CNCCOC1 (stereo not drawn)
Percent Effect (30.3 µM, […]): -1.613%

FC(F)(F)c1cccc(OC2CCN(Cc3c[nH]cn3)CC2)c1
Percent Effect (30.3 µM, […]): 0.2013%

Nc1cc(C(=O)N2CCC(Oc3cccc(C(F)(F)F)c3)CC2)ccn1
Percent Effect (30.3 µM, […]): 3.315%

FC(F)(F)c1cccc(OC2CCN(Cc3ccccn3)CC2)c1
Percent Effect (30.3 µM, […]): -24.32%

OC1(CN2CCN(c3cccc(C(F)(F)F)c3)CC2)CNCCOC1 (stereo not drawn)
Percent Effect (30.3 µM, […]): 51.12%

CC(N)C(=O)N1CCC(Oc2cccc(C(F)(F)F)c2)CC1 (stereo not drawn)
Percent Effect (30.3 µM, […]): 75.62%

OC1(CN2CCC(Oc3cccc(C(F)(F)F)c3)CC2)CNCCOC1 (stereo not drawn)
Percent Effect (30.3 µM, […]): 78.32%

O=C(c1ccncc1)N1CCC(Oc2cccc(C(F)(F)F)c2)CC1
Percent Effect (30.3 µM, […]): 7.291%

OC1(CN2CCC(Oc3cccc(C(F)(F)F)c3)CC2)CCNC1 (stereo not drawn)
Percent Effect (30.3 µM, […]): 100.3%

FC(F)(F)c1cccc(OC2CCN(Cc3ncc[nH]3)CC2)c1
Percent Effect (30.3 µM, […]): 17.17%

OC1(CN2CCCC2)COCCN(c2cc(C(F)(F)F)ccn2)C1 (stereo not drawn)
Percent Effect (30.3 µM, […]): 29.85%

CCC[C@H]1CN(S(C)(=O)=O)C[C@@H]1NC(=O)CCCn1ccnc1
Percent Effect (30.3 µM, […]): -3.317%

CC(C)CCN(C)C(=O)c1cc(CN2CCC(O)CC2)on1
Percent Effect (30.3 µM, […]): 25.01%

O=C(CS(=O)(=O)Cc1nnnn1C1CC1)NCC1CC1
Percent Effect (30.3 µM, […]): 7.259%

Cc1ccc2cccc(C(=O)NCC3CCN(C(C)C)C3)c2n1 (stereo not drawn)
Percent Effect (30.3 µM, […]): 6.487%

Cc1cccc(CN2CCC3(CCN(c4ccccn4)C3)C2=O)c1.O=C(O)C(F)(F)F (stereo not drawn)
Percent Effect (30 µM, 30.03 µM): 41.53%
